Out of some 85,000 compounds screened, about 440 (0.52%) showed an effect of 50% or more. The full list was thinned out, with strong results kept by preference.
Test: In vitro enzyme assay to detect hydrolysis of chlorophenol red-beta-D-[…] directly proportional to the number of Toxoplasma stably expressing beta-galactosidase
Format: functional, organism-based, Toxoplasma gondii
Parameters: scale not given: in the data most compounds retested in dose-response had high values

| SMILES | Percent Effect (50 µM) [%] | Percent Effect (10 µM) [%] |
| --- | --- | --- |
| COc1c(C(=O)N2CCOCC2)cnc2c1c(C)nn2C | – | -14.92 |
| CC(=O)NCC(=O)N1CCN(c2ccncc2Cl)CC1 | -5.39 | – |
| O=C(COc1cccc(Cl)c1)N1CCOCC1c1ncon1 (stereo not given) | – | 37.28 |
| CCC(Nc1cccc(OCC(F)(F)F)c1)C(N)=O (stereo not given) | -6.008 | – |
| CCN1CCC(CNC(=O)c2nc(C)c[nH]2)CC1 | -1.833 | – |
| CC(=O)N[C@H]1CCO[C@@H](c2cccc(NC(=O)c3ccc(=O)[nH]n3)c2)C1 | – | 71.09 |
| CC1(C)CNC(=O)c2nc(CCN3CCCC3)[nH]c2C1 | -0.3782 | – |
| Cc1cc(CN(C)C(=O)c2cnn(C)c2C)no1 | -0.6579 | – |
| CNC1CCN(Cc2ncc(C)c(OC)c2C)CC1 | 36.04 | – |
| NCC(C(=O)N1CCC2(CCC2)C1)c1ccccc1 (stereo not given) | 20.55 | – |
| NC(=O)CN1CCCN(C(=O)c2ccc(Br)o2)CC1 | -5.913 | – |
| Cc1ccc(OCCNC(=O)CN2CSCC2=O)cc1 | -3.002 | – |
| COc1c(C)cnc(CN(C)C2CCN(C3CCOCC3)CC2)c1C | – | 16.07 |
| CN(C)[C@H]1CCCCN(C(=O)Cn2cc(Cl)cn2)C1 | 95.45 | – |
| Cc1ccc2[nH]c(CN3CCC(O)C3)cc(=O)c2c1 (stereo not given) | -10.62 | – |
| CCCN(CCOC)CC(=O)N(C)C | 8.072 | – |
| Cc1cc(C)n(-c2cncc(NCCNC(=O)C3CCCC3)n2)n1 | – | -17.81 |
| Cc1cc(C(=O)NC(C)c2ccncc2)ncn1 (stereo not given) | 8.375 | – |
| CCS(=O)(=O)N1CCN(C(=O)c2cnc3[nH]nc(C)c3c2)CC1 | – | -8.634 |
| CC(NC(=O)c1ccc(Br)cc1)C(=O)N1CCOCC1 (stereo not given) | -8.67 | – |
| Nc1cc(-c2c[nH]nc2C2CCCCN2C(=O)C2CCCC2)ccn1 (stereo not given) | – | -17.94 |
| CS(=O)(=O)Nc1ccccc1CNC(=O)c1ccoc1 | 97.49 | – |
| CC1(c2ccccc2)CCCN(Cc2cncn2C2CCCC2)C1 (stereo not given) | – | 64.76 |

| SMILES | Percent Effect (50 µM) [%] | Percent Effect (10 µM) [%] |
| --- | --- | --- |
| O=C(NC1(CCO)CCC1)c1c(O)cc(F)cc1F | -3.362 | – |
| CCc1nc(NCc2ccccn2)c2c(n1)c(C)nn2C | – | 20.03 |
| CC(O)CN1CCN(C(=O)CN(C)C2CC2)CC1 (stereo not given) | 3.925 | – |
| CN1CCCN(C(=O)c2ccc(C#N)cc2)CC1 | -7.834 | – |
| CC(C)(C(=O)OCC(N)=O)c1ccccc1 | 2.133 | – |
| CCC1=NC(SCC(=O)c2ccccc2)c2cc(CC)sc2N1 (stereo not given) | – | 88.55 |
| c1cncc(C2=NOC3(CCN(Cc4c[nH]c5ccccc45)CC3)C2)c1 | – | 26.44 |
| CC(C)c1cc(=O)[nH]c(-n2nc(C3CC3)cc2N)n1 | – | 94.68 |
| CC(=O)Nc1cc(C2CC2)nn1-c1nc(C)c(C)c(=O)[nH]1 | – | -13.24 |
| CCc1nc(NCCCn2cccn2)c2c(n1)c(C)nn2CC | – | 14.75 |
| O=C1c2ccc(F)cc2C(=O)N1Cc1ccno1 | 5.807 | – |
| CCNC(=O)NCc1nn(CCN2CCCC2)c(=O)c2ccccc12 | – | 21.21 |
| O=C(CN1CCCCC1)N1CCCCC1 | 1.789 | – |
| NCC(O)c1cccc2ccccc12 (stereo not given) | 36.71 | – |
| CC1CCCCN1CCNC(=O)c1ccccn1 (stereo not given) | 1.645 | – |
| Cc1cc(CNc2ncnc3c2cnn3C)on1 | -29.33 | – |
| CNc1cccc2cccnc12 | -1.4 | – |
| O=C(NCCCNCc1ccccc1)c1ccco1 | -4.419 | – |
| CC(C)Nc1cc(-c2c[nH]nc2C2CCN(C(=O)C3CCC3)C2)ccn1 (stereo not given) | – | 95.4 |
| Cc1ccc(CNC(=O)C2(C)CCCCC(=O)N2)o1 (stereo not given) | 14.66 | – |
| Cc1ccc(CN2Cc3nnn(C)c3C(COCc3ccccn3)C2)s1.O=C(O)C(F)(F)F.O=C(O)C(F)(F)F (stereo not given) | – | 13.37 |
| CCCc1nc2c(c(C)c(C)n2Cc2cccnc2)c(N)c1CC | – | 33.67 |
| O=C(NC1CCCc2[nH]c(=O)ccc21)c1cc(Br)c[nH]1 (stereo not given) | 33.46 | – |

| SMILES | Percent Effect (50 µM) [%] | Percent Effect (10 µM) [%] |
| --- | --- | --- |
| CNCC(=O)Nc1cc(F)cc(F)c1 | 12.71 | – |
| O=C(CCC1CCCCC1)NCc1c[nH]nn1 | 1.133 | – |
| CCC(CNC(=O)c1ccoc1)N1CCCC1 (stereo not given) | 9.191 | – |
| CN(C)CC1CN(Cc2nc(-c3ccccn3)no2)CCO1 (stereo not given) | – | 86.82 |
| CCNc1nc(-c2cccnc2)c(-c2ccnc(NS(C)(=O)=O)n2)s1 | – | -26.67 |
| COc1ccccc1C1(CNc2snc(Cl)c2C#N)CCCC1 | – | 2.513 |
| OC1(CNCCOCc2ccc(Cl)cc2)CCCNC1 (stereo not given) | 57.1 | – |
| c1ccc(-c2nn3c(CN4CCOCC4)nnc3s2)nc1 | – | 71.31 |
| O=C(NCCN1CCCCC1)c1cnccn1 | 1.153 | – |
| CN(C)c1ncccc1CNC(=O)c1ccoc1 | -3.271 | – |
| COc1ccccc1NC(=O)CC#N | 50.64 | – |
| NCc1cc(Br)c2c(c1)OCO2 | 33.59 | – |
| COCCn1cnnc1CNc1cc(C)nc2c(C)c(C)nn12 | – | -11.49 |
| COCC(=O)N1CCCN(Cc2cnn(C)c2)CC1 | 1.219 | – |
| CN(CCC1CCCO1)Cc1ccc(N(C)C)nc1 (stereo not given) | 6.718 | – |
| NCC(=O)N1CCCC(CCc2ccc(F)c(F)c2)C1 (stereo not given) | 39.41 | – |
| O=S(=O)(NC1CCCC1)C1CCOCC1 | 42.45 | – |
| O=C(CSc1nnc(-c2ccccc2F)o1)NC1CC1 | -13.11 | – |
| Cc1cc(C(=O)NCc2ccc(CO)cc2)cc(C)n1 | 4.895 | – |
| CC(=O)Nc1nc2c(s1)CCCC2 | -6.719 | – |
| O=C(CSc1nnc[nH]1)NCc1ccc(Br)c(F)c1 | -12.01 | – |
| Cc1nn(C)c2c(N3CCCC3)nc(C3CC3)nc12 | – | 10.42 |
| CCC(C#N)NC(=O)c1cnc(OC(C)C)c(Cl)c1 (stereo not given) | 77.34 | – |

| SMILES | Percent Effect (50 µM) [%] | Percent Effect (10 µM) [%] |
| --- | --- | --- |
| Cc1ocnc1CNC(=O)c1ccc(Br)cn1 | 1.589 | – |
| N#Cc1cccc(NC(=O)NC2CCS(=O)(=O)C2)c1 (stereo not given) | 1.062 | – |
| OCc1ccccc1CC1CCNCC1 | 2.025 | – |
| CC(=O)Nc1ncc(S(=O)(=O)N2CCOCC2)s1 | – | -6.42 |
| C[C@@H]1CNC[C@H]1c1nc(-c2ccncc2)no1 | 1.432 | – |
| CN(C)C(=O)c1cc(-c2ccncc2)[nH]n1 | – | -7.126 |
| COc1ccc(C2CCCN2c2ccnc(C)c2Cl)c(OC)c1 (stereo not given) | – | 50.91 |
| CCS(=O)(=O)N1CCOCC2(CCN(c3ccccn3)C2)C1.O=C(O)C(F)(F)F (stereo not given) | – | -1.246 |
| CCN(CC(C)C#N)C(=O)c1ccc(Br)o1 (stereo not given) | 96.74 | – |
| O=C(NC1CCCSC1)N(CCO)C1CC1 (stereo not given) | 98.6 | – |
| CC(C)n1nc2c(cc1=O)CN(c1ncnc3ccccc13)CC2 | – | -24.89 |
| NCc1ccc(N)nc1 | -3.539 | – |
| CCS(=O)(=O)Cc1nnnn1-c1ccccc1 | – | -0.7088 |
| Cc1cn2c(n1)C(CNCC1=Cc3ccccc3OC1)CCC2 (stereo not given) | – | -4.432 |
| CCc1cccc(OCC(=O)N2CCCC(n3cncn3)C2)c1 (stereo not given) | – | 61.63 |
| CCc1c(C)nc(-n2nc(C3CC3)cc2NC(C)=O)[nH]c1=O | – | -1.935 |
| CC(C)CNc1nc(C(=O)/N=c2\[nH]nc(C(C)(C)C)s2)cs1 | – | 0.3064 |
| COc1ccc(NC(=O)c2ccc(Br)cn2)cc1CO | -27.31 | – |
| Nc1nnc(SCc2cn3ccccc3n2)s1 | -6.062 | – |
| CC[C@H](N)C(=O)N(C)CCOc1cccc(Cl)c1 | 33.07 | – |
| CC(C)(C)OC(=O)N(CCNS(=O)(=O)N1CCOCC1)C1CC1 | – | -6.418 |
| NC(=O)c1ccc(CNC2CC2)c(F)c1 | -8.127 | – |
| O=C(NCCN1CCOCC1)c1cc(-c2ccccc2Cl)[nH]n1 | – | -1.617 |

| SMILES | Percent Effect (50 µM) [%] | Percent Effect (10 µM) [%] |
| --- | --- | --- |
| COCC(=O)N1C[C@@H](OCc2ccncc2)[C@@H]2OCCC[C@@H]21.O=C(O)C(F)(F)F | – | 64.14 |
| Cc1cccc(C(=O)Nc2c(C(=O)N(C)C)nn(C)c2C)c1 | – | 18.52 |
| Cc1cc(C(=O)N2CCN(c3nc4c(C(C)C)cccc4s3)CC2)no1 | – | 14.68 |
| NC(=O)C[C@@H](N)c1ccccc1Cl | 50.18 | – |
| CC(CNC(=O)c1cccc(OC(F)F)c1)N(C)C (stereo not given) | -0.9989 | – |
| NC1CCN(Cc2ccccc2)C1=O (stereo not given) | 57.3 | – |
| COc1cccc(-c2cccc(N3CCC(N[C@@H]4CCOC4)CC3)c2)c1 | – | 25.91 |
| CNC(=O)[C@@H]1CSCN1c1ccc(C(F)(F)F)cn1 | 98.68 | – |
| O=C(N1CCOCC1)[C@@]12CCO[C@@H]1CCN(C1CCOCC1)C2.O=C(O)C(F)(F)F | – | 86.48 |
| CCc1nnc(NC(=O)c2ccc(S(=O)(=O)NC)o2)s1 | -1.635 | – |
| CC1CCCN(Cc2nc(N)nc(N(C)C)n2)C1 (stereo not given) | 28.57 | – |
| COCC1(C(=O)N2C[C@@H](N)C[C@H]2C(=O)NC(C)C)CC1 | -6.582 | – |
| CCc1cccc(NC(=O)C2CCCN(C(C)=O)C2)c1 (stereo not given) | 4.153 | – |
| CC(C)Cc1cc(C(=O)N(C)Cc2cnccn2)on1 | 13.67 | – |
| O=C(N1CCOCC1)[C@@]12CCO[C@@H]1CCN(C1CCC1)C2.O=C(O)C(F)(F)F | – | 41.32 |
| Cc1cc(C(=O)NCCc2noc(C3CC3)n2)nn1C | 97.7 | – |
| c1ccc(COCc2nc(C3CCCNC3)no2)cc1 (stereo not given) | -2.705 | – |
| Cc1nc2cc(C3CCN(Cc4cccc(F)c4F)C3)nn2c(O)c1C.O=C(O)CC(O)(CC(=O)O)C(=O)O (stereo not given) | – | 49.65 |
| O=C(NC1CN(c2ccc(C(F)(F)F)cn2)C1)C1CC1 | -14.77 | – |
| CC(C(=O)Nc1nccs1)N1CCc2nn(C)c(=O)cc2C1 (stereo not given) | – | 7.43 |
| CC1CCC(N(C)C(=O)Cn2cccn2)CC1 (stereo not given) | -1.84 | – |
| O=C(CC1CCCC1)N1C[C@H](OCc2ccncc2)[C@H]2OCCC[C@H]21.O=C(O)C(F)(F)F | – | -2.876 |
| NC(=O)CCC(=O)c1ccc2c(c1)OCCO2 | -23.48 | – |

Reference: ChEMBL document CHEMBL3988442, “University of Dundee, Small-Polar-MMV Screening Library” (2021)
